Rows were chosen to be rich in hits. Some 3.5% of all compounds tested hit in one or more screens of this group.
mHTT CaM bind: mutant huntingtin-calmodulin interaction inhibitors – biochemical, AlphaScreen, primary screen; P42858; AlphaScreen His-mHTT/GST-CaM binding, luminescence; inhibition, % at 15 µM; actives 3.6% (n = 190,000)
Pf apPOL inh: Pf-apPOL inhibitors, biochemical, fluorescence. Plasmodium falciparum apicoplast DNA polymerase (apPOL). Recombinant Pf-apPOL, molecular beacon fluorescence, 1.5 h. inhibition, % at 10 µM. actives 0.25% (n = 210,000). AID 1794808, 2022
Hits are given with their value; – = inactive; · = not tested or not shown; ! = not active in a repeat. Rule as the data show it: active = inhibition above about 50%; inactive = the rest.

SMILES	mHTT CaM bind	Pf apPOL inh
O=C(Nc1cc(Cl)cc(Cl)c1)c1ccc(F)c(S(=O)(=O)NCCc2ccccc2)c1	–	–
Oc1c(C(Nc2cccc(C(F)(F)F)c2)c2ccccn2)ccc2cccnc12 (configuration not stated)	99	–
O=c1[nH]c2ccccc2nc1CN1CCN(c2cccc(Cl)c2)CC1	–	–
COCCCNC(=O)c1ccc(C(C)C)cc1	–	–
O=C1Nc2ccc(Br)cc2/C1=C/c1ccc(Cl)cc1Cl	52	–
COc1cccc(C2c3sc(=O)[nH]c3SC3C4CCC(C4)C23)c1O (configuration not stated)	–	–
Cc1cc(C(=O)N(CCN(C)C)c2nc3c(Cl)cccc3s2)no1	–	–
CCOc1ccc(C(=O)N2CCN=C2N2CCN(c3cccc(Cl)c3)CC2)cc1	100	–
CN(C)S(=O)(=O)N1CCCC2(C1)Nc1ccccc1NC2=NCc1ccccc1 (configuration not stated)	54.2	–
Cc1ccc(-c2csc(/C(C#N)=C/c3ccc(O)cc3)n2)cc1	–	–
Cc1ccc(C2CC(c3cccc(C)c3)=NN2C(=O)CN2CCOCC2)cc1 (configuration not stated)	85	–
COc1ccc(CCN2COc3ccc4c(c3C2)OC(=Cc2ccncc2)C4=O)cc1	–	–
Cc1nc(C(=O)NCc2cn[nH]c2C)c(C)o1	–	–
COc1ccc(/C=C2/C(=O)N(c3cccc(Cl)c3)N=C2C)cc1[N+](=O)[O-]	–	–
CC(C)CNC(=O)COc1ccccc1Br	–	–
NS(=O)(=O)c1ccc(NS(=O)(=O)c2ccc(NC(=S)Nc3ccccc3)cc2)cc1	–	·
COc1ccc(C(NC(=O)C(C)C)c2ccc3cccnc3c2O)cc1OC (configuration not stated)	100	–
COc1ccccc1-c1cc(C(=O)NC2CC2)n(C)n1	–	–
COC(=O)Nc1ccc(S(=O)(=O)N2CCC(C(=O)Nc3cccc(OC)c3)CC2)cc1	–	–
CN1C(=O)c2ccccc2C(C(=O)N2CCN(c3ccccn3)CC2)C1c1cccs1 (configuration not stated)	–	–
Cc1cc(C2CCC(C(=O)O)CN2C(=O)C2CCCC2)ccc1F (configuration not stated)	–	–
COc1cccc(C2C=C(c3cccc([N+](=O)[O-])c3)Nc3nc4ccccc4n32)c1OC (configuration not stated)	–	–
CC(C)Cn1cc2c3c(cccc31)CN(C(=O)c1cnccn1)CC2	–	–
CC1CCC(NC(=O)C2c3ccccc3C(=O)N2Cc2ccc(F)cc2Cl)CC1 (configuration not stated)	–	–
COc1cc(OC)c(NC(=O)N2CCc3nc(-c4ccccc4)ncc3C2)cc1Cl	–	–
SMILES	mHTT CaM bind	Pf apPOL inh
CCc1nc2c(NC(=O)c3cc(F)cc(F)c3)cccn2n1	–	–
c1ccc(CSc2nn3c(SCc4ccccn4)nnc3s2)nc1	–	·
COc1ccc(-c2noc(C3CCN(CC(=O)Nc4ccccc4C)CC3)n2)cc1	66.0	–
COc1ccc(C(=O)N2CCc3ccccc3C2)cc1[N+](=O)[O-]	–	–
CCOc1nc(NCCN2CCOCC2)nc(Nc2ccc(I)cc2)n1	57.0	–
Cc1ccc(NC(=O)Nc2nnc3ccccn23)c(Cl)c1	–	–
O=C(CN1C(=O)C(c2ccccc2)=NC12CCCCCC2)Nc1ccc(Cl)cc1	100	–
O=C1Nc2ccccc2CCC1NCc1ccccn1 (configuration not stated)	71.4	–
COc1ccc(-c2c3c(=O)n(C)c(=O)n(C)c3cn2-c2ccc(C)cc2C)cc1	–	–
O=C1CCN(CCc2ccccc2)CCN1[C@H](CSc1ccccc1)c1ccccc1	100	–
COc1ccc(-c2nc3cccnc3n2C2CCN(C(=O)c3cccc(OC)c3)C2)cc1 (configuration not stated)	–	–
O=C(C1CC1)N1CCCC1c1nc2cc(-c3ccc(F)cc3F)ccc2o1 (configuration not stated)	–	–
O=C(c1ccc(F)c(Cl)c1)N1CCC(n2c(-c3ccco3)nc3cccnc32)C1 (configuration not stated)	98	–
O=C1c2ccccc2C(=O)c2c1oc1c3c(ccc21)OCN(Cc1ccccn1)C3	100.0	–
O=[N+]([O-])c1ccc(N=Cc2cc3c(cc2[N+](=O)[O-])OCO3)c(Br)c1	–	–
COc1ccc(-c2ncc(NC(=O)C(C)C)cn2)cc1	–	–
Cc1nc2cc(N=Cc3ccccc3O)ccc2n1C	–	–
CCOc1ccc(NC(=O)CC2Sc3ccccc3NC2=O)c([N+](=O)[O-])c1 (configuration not stated)	–	–
O=C(c1cccs1)N1CCCC(OCc2ccc(C(F)(F)F)cc2)C1 (configuration not stated)	51	–
CC(C)=C1C2C=CC1C1C(=O)N(c3cc(C(F)(F)F)ccc3Cl)C(=O)C21 (configuration not stated)	–	–
C=C(C)COc1ccc(-c2[nH]ncc2Oc2ccccc2OCC)c(O)c1	66	–
CNc1ccc(C(=O)N2CCOC(COc3ccc4c(c3)CCCC4)C2)cc1 (configuration not stated)	52.3	–
COc1cccc(C2=NC(C(C)C)NC(c3ccccc3O)C2)c1 (configuration not stated)	–	–
Cn1c(C(=O)NCCCN2CCCCC2)cc2c1CCN(Cc1ccccc1)C2	93	–
CCn1cnc2ccc(-c3noc(Cc4c[nH]c5ccccc45)n3)cc21	99.2	–
SMILES	mHTT CaM bind	Pf apPOL inh
CC(=O)NC(c1ccc(C)cc1)c1cc(Cl)c2cccnc2c1O (configuration not stated)	100.0!	–
CCOc1ccc2sc(C=NCc3ccc(F)cc3)c(O)c2c1	–	–
COc1ccc(N=C2C(=O)Nc3ccc(Cl)cc32)cc1	–	–
c1ccc(Nc2nc(-c3ccccn3)cs2)nc1	100	–
CCSc1nc2c(c(=O)[nH]1)C(c1ccc(OC)c(OC)c1)C1=C(CCCC1=O)N2 (configuration not stated)	–	–
COc1cc(NC(=O)N2CCn3cccc3C2Cc2ccccc2)cc(OC)c1 (configuration not stated)	–	–
CCOC(=O)c1ccc(-n2sccc2=O)cc1	·	95.6
COc1ccccc1C1C=C(c2ccc(Br)cc2)Nc2ncnn21 (configuration not stated)	–	–
CCc1nn2c(C)c(CCC(=O)N3CCN(C)CC3)c(C)nc2c1-c1ccc(Cl)cc1	–	–
Cc1ccc(S(=O)(=O)N=C2C=C(Nc3cccc(C)c3)C(=O)c3ccccc32)cc1	82	–
NC(=O)c1ccc(Oc2cccc(Oc3ccc(C(N)=O)cc3)c2)cc1	–	–
Cc1cc2n(n1)CCCN2C(=O)CCC(=O)N1CCN(c2cc(Cl)ccc2C)CC1	87.2	–
CC(C)N1CCN(C(=O)c2ccc3c(c2)CC(=O)N3Cc2ccccc2)CC1	–	–
COc1cc(NCc2ccc3c(c2)Cc2ccccc2-3)cc(OC)c1OC	59	–
CC(C)NC(=O)N1CCC2(CC1)Nc1cc(F)ccc1-n1cccc12	–	–

Bioassay records from PubChem.
